Inconclusive results are not listed. Calls of active or inactive are those of the source. The calls were made as follows, unless noted: active = hit-call score of the fitted dose curve at least 0.9, where 1 is the maximum; inconclusive = response in the unintended direction; inactive = score below 0.9.
Legend:
[1] = target: Nucleoli Translocation, AR (gene 367) (UniProt P10275); test: UPITT_HCI_U2OS_AR_TIF2_Nucleoli_Antagonist: University of Pittsburgh U2OS Androgen Receptor-Transcriptional Intermediary Factor 2 (AR-TIF2) Antagonism High Content Imaging Assay for Nucleoli Translocation (AID 2283997)
Nucleoli Translocation, AR (gene 367), sequence (P10275 whole entry, looked up): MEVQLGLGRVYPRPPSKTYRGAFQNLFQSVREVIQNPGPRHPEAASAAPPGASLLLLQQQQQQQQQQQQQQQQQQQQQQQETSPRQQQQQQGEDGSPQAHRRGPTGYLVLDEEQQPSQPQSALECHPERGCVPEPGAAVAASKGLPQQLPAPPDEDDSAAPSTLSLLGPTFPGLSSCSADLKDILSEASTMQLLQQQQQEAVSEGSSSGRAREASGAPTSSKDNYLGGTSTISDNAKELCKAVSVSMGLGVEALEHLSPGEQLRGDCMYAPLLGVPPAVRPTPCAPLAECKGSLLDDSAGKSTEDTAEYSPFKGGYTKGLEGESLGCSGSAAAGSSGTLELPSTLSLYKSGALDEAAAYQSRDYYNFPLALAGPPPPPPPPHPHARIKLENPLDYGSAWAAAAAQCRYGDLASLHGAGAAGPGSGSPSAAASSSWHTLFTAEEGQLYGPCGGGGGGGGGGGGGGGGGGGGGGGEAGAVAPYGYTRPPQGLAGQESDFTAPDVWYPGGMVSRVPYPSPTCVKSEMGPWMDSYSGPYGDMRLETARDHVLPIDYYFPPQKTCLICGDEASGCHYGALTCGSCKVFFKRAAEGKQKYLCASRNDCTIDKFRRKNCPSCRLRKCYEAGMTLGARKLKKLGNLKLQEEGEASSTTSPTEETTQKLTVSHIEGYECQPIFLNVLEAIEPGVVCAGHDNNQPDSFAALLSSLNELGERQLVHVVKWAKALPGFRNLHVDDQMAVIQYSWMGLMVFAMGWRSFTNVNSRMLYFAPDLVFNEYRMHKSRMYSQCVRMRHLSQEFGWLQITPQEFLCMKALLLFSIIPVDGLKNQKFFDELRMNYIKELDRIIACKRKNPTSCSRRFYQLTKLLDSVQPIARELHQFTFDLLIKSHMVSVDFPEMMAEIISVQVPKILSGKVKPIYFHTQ
Procedure, shortened: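 U2OS cells expressing RFP-tagged human AR and GFP-tagged TIF2 were imaged by high-content fluorescence microscopy for red AR signal in the nucleolar region. Compounds were screened at 20 uM final (0.2% DMSO), with activity fitted relative to DHT as baseline.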

[2] = target: Nucleoli Translocation, AR (gene 367) (UniProt P10275); test: UPITT_HCI_U2OS_AR_TIF2_Nucleoli_Agonist: University of Pittsburgh U2OS Androgen Receptor-Transcriptional Intermediary Factor 2 (AR-TIF2) Agonism High Content Imaging Assay for Nucleoli Translocation (AID 2283998)
Procedure, shortened: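 RFP-AR / GFP-TIF2 cells; cpds diluted in serum-free medium; single-point screen 20 uM final (0.2% DMSO), actives confirmed in triplicate; conc-response 0.195–50 uM final (0.5% DMSO). Readout: nucleolar red fluorescence, positive direction vs DMSO.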

[3] = target: Ratio of Nucleoli Translocation and Cytoplasm, AR (gene 367) (UniProt P10275); test: UPITT_HCI_U2OS_AR_TIF2_Nucleoli_Cytoplasm_Ratio_Antagonist: University of Pittsburgh U2OS Androgen Receptor-Transcriptional Intermediary Factor 2 (AR-TIF2) Antagonism High Content Imaging Assay for Ratio of Nucleoli Translocation and Cytoplasm (AID 2283999);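 also: antagonists lower the DHT-driven ratio of nucleolar to cytoplasmic red signal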
Ratio of Nucleoli Translocation and Cytoplasm, AR (gene 367), sequence (P10275 whole entry, looked up): as above
Procedure, shortened: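 U2OS cells co-expressing RFP-tagged human AR and GFP-tagged TIF2, antagonist mode with DHT as baseline. Nucleolar-to-cytoplasmic red fluorescence ratio imaged by high-content microscopy; final compound 20 uM (0.2% DMSO) primary, 0.195–50 uM (0.5% DMSO) concentration-response.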

[4] = target: Ratio of Nucleoli Translocation and Cytoplasm, AR (gene 367) (UniProt P10275); test: UPITT_HCI_U2OS_AR_TIF2_Nucleoli_Cytoplasm_Ratio_Agonist: University of Pittsburgh U2OS Androgen Receptor-Transcriptional Intermediary Factor 2 (AR-TIF2) Agonism High Content Imaging Assay for Ratio of Nucleoli Translocation and Cytoplasm (AID 2284000);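 also: hits raise the red nucleolar to cytoplasm ratio above vehicle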
Procedure, shortened: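 U2OS cells expressing RFP-tagged human AR and GFP-tagged TIF2 were imaged by high-content fluorescence microscopy. The endpoint is the ratio of nucleolar to cytoplasmic red fluorescence, fitted for gain of signal relative to DMSO. Concentration-response spanned 0.195 to 50 uM final (0.5% DMSO).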

[5] = system: DIO1 (gene 1733); test: CCTE_GLTED_hDIO1: CCTE's human Deiodinase 1 (DIO1) Inhibition Assay, Great Lakes Toxicology and Ecology Division (GLTED) Lab (AID 2283987);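 also: isolated human DIO1 enzyme in a cell-free setup rather than cells; enzyme activity read as free iodide liberated from substrate via Sandell-Kolthoff colorimetry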
Procedure, shortened: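 Steps: human DIO1 enzyme plus test chemical, 3 h incubation; free iodide then quantified in a second Sandell-Kolthoff step by absorbance. DMSO served as negative control and baseline.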

[6] = CCTE_Simmons_MITO_basal_resp_rate: CCTE's HepG2 Seahorse XF Respirometric Screening Assay at Basal Respiratory State, Simmons Lab (AID 2284001; active = hit-call score of the fitted dose curve at least 0.9, where 1 is the maximum; inactive = score below 0.9); conditions: actives raise or lower the signal
Procedure, shortened: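 HepG2 cells were given test chemicals at 7 concentrations, 125 nM to 100 uM final, and oxygen consumption rate was read every 6 min (3 min mix, 3 min measure) over 72 min. Basal-phase OCR was fitted bidirectionally against DMSO.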

[7] = CCTE_Simmons_MITO_max_resp_rate: CCTE's HepG2 Seahorse XF Respirometric Screening Assay at Maximal Respiratory State [uncoupled], Simmons Lab (AID 2284002; active = hit-call score of the fitted dose curve at least 0.9, where 1 is the maximum; inactive = score below 0.9); conditions: actives raise or lower the signal
Procedure, shortened: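 HepG2, Seahorse XF96, maximal OCR post-FCCP. Cpd 125 nM–100 uM final (7 conc), n=3 biological. Kinetic reads every 6 min (3 min mix/3 min measure) over 72 min; fit bidirectional vs DMSO.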

[8] = CCTE_Simmons_MITO_inhib_resp_rate: CCTE's HepG2 Seahorse XF Respirometric Screening Assay at Inhibited Respiratory State [full ETC block], Simmons Lab (AID 2284006; active = hit-call score of the fitted dose curve at least 0.9, where 1 is the maximum; inactive = score below 0.9); conditions: actives raise or lower the signal
Procedure, shortened: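 HepG2 oxygen consumption was measured by Seahorse XF after compound, FCCP, then rotenone/antimycin A injections. Seven concentrations from 125 nM to 100 uM (final) were tested, with 6-min kinetic reads over 72 minutes. Inhibited-state OCR was fitted bidirectionally against DMSO.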

[9] = CCTE_Simmons_MITO_viability: CellTiter-Glo Viability Assessment for CCTE's HepG2 Seahorse XF Respirometric Screening Assay [post-hoc], Simmons Lab (AID 2284007);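 as to AC50: cells exposed to chemical for 90 min before the ATP read; actives lower ATP signal relative to DMSO baseline meaning reduced viability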
Procedure, shortened: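 HepG2 cells exposed 90 min to 7 concentrations from 125 nM to 100 uM final, then ATP measured by luciferase luminescence. Three biological replicates per concentration; DMSO vehicle; dichlone control at 10 nM–100 uM.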

[10] = TOX21_TR_RXR_BLA_Antagonist_Followup_viability: Viability Assessment in the Tox21 Thyroid Hormone Receptor beta Retinoid X Receptor alpha (RXRa) Antagonism Beta-lactamase (BLA) Follow-Up Assay (AID 2283979)
Description: GeneBLAzer RXRa-UAS-bla HEK293T assay (RXRa-bla) (ThermoFisherScientific Catalog No. K1697) was run in qHTS 1536 well format as a secondary assay for specificity of response in the TOX21_TR_GH3_LUC_Agonist assay.TOX21_TR_RXR_BLA_Antagonist_Followup_viability is a component of the TOX21_TR_RXR_BLA_Antagonist_Followup assay. This component measures cell viability using the CellTiter-Glo Luciferase-coupled ATP quantitation.The assay component endpoint TOX21_TR_RXR_BLA_Antagonist_Followup_viability was analyzed with bidirectional fitting relation to DMSO as the negative control and baseline of activity. Using a type of viability reporter, loss-of-signal activity can be used to understand changes in viability. […]
Cell Media Required: Growth (90% DMEM/F-12, 10% Fetal Bovine Calf Serum, 100U/ml Penicillin, 100 ug/ml Streptomycin), Assay (10ng/mL sodium selenite, 10 ug/mL humanapo-transferrin, 10 uM ethanolamine, 10 ug/mL insulin, 500 ug/mL bovine serum albumin (BSA))Assay Protocol: RXRa-bla cells were seeded at 2,500/well in 6 uL of the assay medium containing phenol red-free DMEM with 2% charcoal-stripped FBS in 1,536-well black-wall/clear-bottom plates (Greiner Bio-One North America) usinga Multidrop Combi dispenser. […] After 2-h incubation at room temperature, the fluorescence intensity was measured using an Envision plate reader (Perkin Elmer). Data were expressed as the ratio of 460:530 nm.

Measured: AC50

Cc1ccc(C(C)C)cc1
inactive: [1] | [2] | [3] | [4]

OCCO
inactive: [1] | [2] | [3] | [4]

NCc1cccc(C2CCN(C(=O)c3ccc(C#Cc4ccccc4F)o3)CC2)c1
active: [5] 88.6 µM | [1] 72.7 µM | [3] 27.2 µM | [4] 50 µM | [6] 37.2 µM | [7] 61.4 µM
inactive: [2] | [8] | [9]

CN(C[C@@H](CC[N+]12CCC(C3CCCCC3)(CC1)CC2)c1ccc(Cl)c(Cl)c1)C(=O)c1cc(C(F)(F)F)cc(C(F)(F)F)c1
active: [5] 57.6 µM | [1] 50 µM | [3] 29.6 µM | [4] 50 µM

CC(C)(C)c1csc(-c2cc3cc(OCc4ccccc4CC(=O)O)ccc3o2)n1
active: [5] 100 µM | [6] 4.24 µM | [7] 4.72 µM | [8] 4.67 µM | [9] 50 µM

CCN(CC)C(=O)c1cc(S(=O)(=O)Cc2ccccc2)c(N2CCC(c3ccccc3)CC2)cc1N(CC)CCN(C)C
active: [5] 40 µM

CC(C)(c1cc(Br)c(O)c(Br)c1)c1cc(Br)c(O)c(Br)c1
inactive: [8] | [9]
active: [5] 37.6 µM | [6] 4.5 µM | [7] 6.61 µM

COc1cc(C(=O)NC2CCN(C)CC2)ccc1Nc1ncc2c(n1)N(C1CCCC1)CC(F)(F)C(=O)N2C
active: [10] 26 µM | [2] 46.5 µM
inactive: [1] | [3] | [4]

OC12N=C(c3ccccc3)SC1Cc1cc(Cl)ccc12 (configuration not stated)
active: [5] 21.1 µM
inactive: [6] | [7] | [8] | [9]
